About 79,000 compounds went through this panel and 15% of them were active in at least one assay; those are over-represented in the sample as a whole. Unmarked numbers belong to inactive results. Active and inactive are the calls of the source. Cut-off read from the data, not from the text of the source: active = growth inhibition above about 70%; inactive = the rest.
Key:
[1] = NCI Yeast Anticancer Drug Screen. Data for the rad50 strain (AID 155);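 note: 0% = growth of vehicle-only cultures of the same strain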; conditions: S. cerevisiae rad50 strain growth inhibition; at 50.0 µM; active compounds read high
Method in brief: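 Relative growth inhibition (compound vs vehicle) was measured in yeast with a defined repair-gene alteration.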

[2] = NCI Yeast Anticancer Drug Screen. Data for the mec2-1 strain (AID 157); conditions: S. cerevisiae mec2-1 strain, at 50.0 µM, active compounds read high
Method in brief: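 Each compound was tested on mec2-1 yeast, a strain altered in DNA damage repair or cell cycle control. Growth inhibition is reported relative to vehicle.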

[3] = NCI Yeast Anticancer Drug Screen. Data for the sgs1 mgt1 strain (AID 161);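 note: 0% = growth of cultures given vehicle only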; conditions: S. cerevisiae sgs1 mgt1 strain, at 50.0 µM, active compounds read high
Method in brief: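 Mutant yeast exposed to compound; growth scored against vehicle-only wells.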

[4] = NCI Yeast Anticancer Drug Screen. Data for the cln2 rad14 strain (AID 165);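 note: 0% = growth equal to vehicle treated cultures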; conditions: S. cerevisiae cln2 rad14 strain, at 50.0 µM, active compounds read high
Method in brief: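 Test compounds were added to cln2 rad14 yeast cultures; inhibition of growth was then determined by comparison with vehicle treatment.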

[5] = NCI Yeast Anticancer Drug Screen. Data for the bub3 strain (AID 167); conditions: S. cerevisiae bub3 mutant strain, at 50.0 µM, active compounds read high
Method in brief: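 Screening used yeast with an engineered genetic alteration affecting cell cycle control. Compound-exposed cultures were compared with vehicle cultures, and reduced growth was taken as inhibition.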

[6] = NCI Yeast Anticancer Drug Screen. Data for the mlh1 rad18 strain (AID 175); conditions: S. cerevisiae mlh1 rad18 strain growth inhibition; at 50.0 µM; active compounds read high
Method in brief: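 Inhibition values reflect reduced growth of mutant yeast versus vehicle-treated controls following compound exposure; the mutations affect DNA damage repair.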

Structure (SMILES)	growth inhibition [1]	growth inhibition [2]	growth inhibition [3]	growth inhibition [4]	growth inhibition [5]	growth inhibition [6]
C[C@]12CCC(=O)C=C1CC[C@@H]1C2CC[C@]2(C)Nc3[nH]ncc3CC12 (stereo not given in full)	-22.2%	9.6%	37.4%	33.6%	11.8%	27.1%
COc1ccc(C(O)C(=O)c2nc3ccc([N+](=O)[O-])cc3[nH]c2=O)cc1 (stereo not given)	-16.5%	-49.5%	-29.5%	-22.1%	-36.5%	-5.2%
COc1ccc(CCl)c(C)c1OC	32.7%	5.75%	18.9%	2.75%	16.1%	-10.7%
CCCNC(=O)/C=C\S(=O)CCC (stereo not given)	-1.15%	2.9%	1.15%	-16.5%	16.9%	-2.6%
CCCCCCCCN1COC2CCc3ccccc3C21 (stereo not given)	93.5% (active)	93.8% (active)	93.8% (active)	87.6% (active)	94% (active)	92.3% (active)
CC1(C)CC(C)(C)[P+]1(C)c1ccccc1	-0.35%	16.4%	12.8%	-3.45%	15.6%	10.1%
O=C1CSC2=NC3=C(COC/C3=C\c3ccc(Br)cc3)C(c3ccc(Br)cc3)N12 (stereo not given)	7.05%	14.3%	39.1%	18.9%	33.6%	33.1%
Nc1c2ccccc2nc2ccc3c(=O)cc(-c4ccccc4)oc3c12	20.6%	18.9%	-12.1%	22.1%	11.1%	-73%
Cc1ccc(OC(=O)c2cc([N+](=O)[O-])cc([N+](=O)[O-])c2)cc1	4.4%	-0.5%	13.3%	-12.8%	2%	-0.7%
COC(=O)/C(N=Nc1cccc(C)c1)=C(\C)O	8.65%	5.65%	5.3%	19.9%	9.8%	-2.7%
CC(C)(C)OC(=O)NC(Cc1ccccc1)OCc1ccccc1 (stereo not given)	-11.3%	-25.2%	-0.05%	11.8%	-15.4%	-19.7%
CCCCCC(C(C)=O)C(C)=O	-17.5%	-19.6%	-15.1%	0.45%	-15.8%	-15.6%
CN1C(=O)C(O)(c2c3c(c(C4(O)C(=O)N(C)c5ccccc54)c4c2OCO4)OCO3)c2ccccc21 (stereo not given)	0.45%	-0.6%	-28.2%	-7.35%	-5.2%	8.95%
COc1cc2c(c(OC)c1OC)-c1ccc(SC)c(=O)cc1C(N=C(NC1OCC(OC(C)=O)C(OC(C)=O)C1OC(C)=O)SN(NC(=O)OCc1ccccc1)C(=O)OCc1ccccc1)CC2 (stereo not given)	5.6%	10.4%	24.4%	-11.7%	-1.55%	32.3%
COc1ccc(N=c2nc3n4c(c(Br)cc(Br)c4n2)NC(C(Br)(Br)Br)=N3)cc1	1.7%	1.2%	6.25%	-15.3%	4.35%	41.1%
COc1ccccc1/C=N/Nc1ccc([N+](=O)[O-])cc1[N+](=O)[O-]	6.45%	5.15%	3.35%	-16.6%	16.8%	18.8%
CCOC(=O)C(C(=O)c1cccnc1)C(C(=O)OCC)C(=O)c1cccnc1 (stereo not given)	5.1%	20.9%	6%	20.4%	12.1%	5.55%
Nc1ccc(S(=O)(=O)Nc2nccs2)cc1	-0.6%	-17.2%	-3.7%	6.05%	-1.85%	-3.4%
c1csc(-c2cc(-c3ccsc3)c(-c3ccsc3)s2)c1	-37.5%	-48.4%	-33.6%	-5.35%	-15.9%	-8.6%
CCc1cn(C2CC(CO)C(CO)S2)c(=O)[nH]c1=O (stereo not given)	-5.5%	-33%	7.85%	-6.4%	-8.55%	-6.7%
